HCMV antiviral: blocks human cytomegalovirus replication. HFF cells, HCMV-luciferase reporter, 72 h; hits give low values. activity change, negative = inhibition, % at 57.5 µM. hit rate 4.5% among 410,000. AID 1259415; in the data active = activity change below about -60%; inconclusive = no clear call, values can overlap the other calls; inactive = above about -39%
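Steps: HFFs plated, 16 h 37C; compounds added; HCMV-luciferase added to MOI 1 PFU/cell; 72 h 37C; OneGlo reagent, 5 min room temperature; luminescence read, normalized to controls.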
Pf growth 96h: P. falciparum growth inhibition at 96 hours. hit rate 6.9% among 320,000. Potency, µM (top dose mostly 28.7 µM), without a hit: at the top dose activity change, negative = inhibition, most hits filed as inhibitors. P. falciparum luciferase reporter growth, 96 h; also: potency is read from the fitted curve at half-maximal effect
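Delayed-death screen, second-generation endpoint: infected erythrocytes, 2% hematocrit, 0.05% parasitemia final; 96 hours at 37 C, 5% CO2; luciferase detection reagent; luminescence decrease equals reduced growth.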
FBPA Giardia inh: Giardia lamblia aldolase inhibition | purified Giardia FBPA | Potency, µM (series often up to 59.6 µM), without a hit: top-dose activity, negative = inhibition, hits mostly inhibitors | hit rate 0.71% among 290,000 | AID 2451; also: potency is read from the fitted curve at half-maximal effect; nearly all actives have a fitted effect of over 55% in size
Target sequence (A8B2U2 whole entry, looked up): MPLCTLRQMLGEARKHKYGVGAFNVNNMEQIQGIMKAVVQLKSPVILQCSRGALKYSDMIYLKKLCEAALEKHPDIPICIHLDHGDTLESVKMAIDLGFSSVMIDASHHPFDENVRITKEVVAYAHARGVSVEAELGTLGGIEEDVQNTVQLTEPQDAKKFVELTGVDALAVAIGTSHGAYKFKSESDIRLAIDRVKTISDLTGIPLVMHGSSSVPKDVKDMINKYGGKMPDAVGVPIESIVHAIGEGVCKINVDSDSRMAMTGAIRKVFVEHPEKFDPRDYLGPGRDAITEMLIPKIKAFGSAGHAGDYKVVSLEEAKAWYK
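40 nM FBPA preincubated 10 min at RT with compound (up to 57.5 uM final), then substrate plus GAPDH/TPI/NAD/arsenate coupling and diaphorase/resazurin added. Fluorescence read after 20 min at RT, 525/598 nm.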
Sm TGR block: blocks Schistosoma mansoni thioredoxin glutathione reductase; Potency, µM (doses to about 114 µM), without a hit: top-dose activity change, negative = inhibition, hits mostly inhibitors; Q962Y6; purified TGR, DTNB reduction, TNB absorbance 405 nm; hit rate 3% among 360,000; also: potency is read from the fitted curve at half-maximal effect; nearly all actives have a fitted effect of over 60% in size
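Kinetic colorimetric format: TGR-catalysed, NADPH-driven DTNB reduction monitored via TNB absorbance. Enzyme dispensed at 20 nM; compound exposure 15 min at room temperature before reaction start.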
Pf growth 48h: P. falciparum growth inhibition at 48 hours (one generation). hit rate 5.9% among 310,000. Potency, µM (top dose mostly 28.7 µM), for inactives: at the top dose activity change, negative = inhibition, usual class: inhibitors. AID 504832. P. falciparum luciferase growth in erythrocytes, 48 h; also: potency is read from the fitted curve at half-maximal effect
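A one-generation exposure of luciferase-tagged malaria parasites in RPMI 1640/Albumax erythrocyte culture, 37 C and 5% CO2. Inhibition is inferred from decreased luminescence after adding detection reagent.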
Numbers without * were called inactive; ? = inconclusive; · = not tested or not shown; [ ] = dose if it differs, or a comment. In the library only some 14% were active in any assay of this set; here they are far more common. Unless noted, calls follow the shape of the dose curve; as a rule, active = well fitted curve in the direction sought with a large enough effect; inconclusive = small, poorly fitted or top-dose-only effect, or another doubt; inactive = no such curve, though single readings can be large; an effect the other way counts as inactive or inconclusive. % is scaled to controls: 0 for no effect and ±100 for the full control effect.

SMILES | HCMV antiviral | Pf growth 96h | FBPA Giardia inh | Sm TGR block | Pf growth 48h
Cc1cccc(Cn2c(N3CCN(C)CC3)nc3c2c(=O)[nH]c(=O)n3C)c1 | 11.6 | ? | 2.3% | 1.8% | 14.7%
NC(=O)CCn1c(C(=O)c2cc(Cl)c(N)c(Cl)c2)c2ccccc2[n+]1[O-] | -38.9 | 10.4µM* | 7.8% | 4.2% | ?
CC(=O)c1sc(NS(=O)(=O)c2ccc(C)cc2)nc1-c1ccccc1 | -11.9 | -28.0% | 13.3% | -12.3% | 14.2%
CCn1cc(CNC(=O)c2ccc(Cl)c([N+](=O)[O-])c2)c(C)n1 | -17.5 | 14.7µM* | 6.6% | -4.8% | -25.9%
CCn1nc(C(=O)OCC(=O)c2c[nH]c3ccccc23)c2ccccc2c1=O | 113.3 | 7.38µM* | 5.0% | 0.7% | 4.65µM*
CCOc1ccc(N(CC(=O)NC2CCCC(C)C2C)S(=O)(=O)c2c(C)noc2C)cc1 (centres undefined) | · | ? | -0.9% | 6.3% | -0.5%
CN(C)c1ncc2nc(-c3ccccc3)c(=O)n(-c3ccccc3)c2n1 | · | · | -2.3% | · | ·
CS(=O)(=O)N(CC(=O)Nc1ccccc1Sc1ccccc1)c1cccc(Br)c1 | -0.6 | ? | -5.7% | -1.6% | 13.1µM*
O=c1[nH]c(=O)n(C2CC(O)C(CO)O2)cc1C(F)(F)F (centres undefined) | · | · | 6.9% | · | ·
CC1(CCC(=O)N2CCCC(N3CCN(c4cccc(C(F)(F)F)c4)CC3)C2)CC1 (centres undefined) | -28.5 | ? | 2.3% | -9.2% | 0.0%
CN(CC(=O)Nc1cccc(C(F)(F)F)c1)C1=NS(=O)(=O)c2ccccc21 | -21.5 | · | · | · | ·
Cc1cc(C)cc(NC(=S)NCC2CCN(C(C)c3ccccc3)C2)c1 (centres undefined) | -32.6 | 5.22µM* | 8.3% | ? | ?
O=C(O)Cn1nncc1-c1ccc(C(F)(F)F)cc1 | 8.5 | · | · | · | ·
CN(Cc1ccc(Cl)c(Cl)c1)C(=O)C1=CC=CN2CCS(=O)(=O)N=C12 | -8.2 | 1.47µM* | · | 4.8% | 9.28µM*
O=C(NCc1ccccc1)c1ccc(CSc2nc3cccnc3n2Cc2ccccc2)cc1 | -22.5 | · | · | -7.4% | ·
C[C@H](NCCC(c1ccccc1)c1ccccc1)c1ccccc1 | · | · | -6.2%[21.7 µM] | · | ·
CCOC(=O)c1ccc(N2C(=O)[C@@H](c3ccccc3)[C@H]2c2ccccc2)cc1 | 0.2 | ? | · | 2.1% | 10.4µM*
O=C(Nc1ccc(Cl)c(C(F)(F)F)c1)C1Cc2c(-c3ccccc3)ccnc2O1 (centres undefined) | -83.8* | · | · | · | ·
C=C[C@]1(C)C[C@@H](OC(=O)CSCCN(CC)CC)[C@]2(C)C(C)CC[C@]3(CCC(=O)[C@H]32)[C@@H](C)[C@@H]1O (some centres undefined) | 113.7 | 2.08µM* | · | -0.4% | 13.1µM*
CCC(C)(C)NC(=O)C(c1cccn1C)N(C(=O)Cn1nnc2ccccc21)c1ccc(OC)cc1 (centres undefined) | -31.8 | -4.3% | 1.6% | 0.0% | 11.7µM*
Oc1ccc(N2CCN(c3ncnc4sc5c(c34)CCC5)CC2)cc1 | -82.4* | ? | -7.7% | -23.9% | ?
CCC(CC)c1nnc(NC(=O)c2cccc(S(=O)(=O)N3CCc4ccccc43)c2)s1 | -39.2 | ? | · | -15.4% | 14.7µM*
CC1CCC(NC(=O)c2cc(Cl)nc3ccccc23)CC1 (centres undefined) | 23.6 | 64.9% | · | 3.2% | 52.2%
CCC1CCCCN1S(=O)(=O)c1ccc(NC(=O)C2CC(=O)N(C(C)(C)C)C2)cc1 (centres undefined) | 60.0 | · | · | · | ·
Cc1cccc(NC(=O)Cn2cnc(S(=O)(=O)N3CCCC3)c2)c1C | 9.3 | ? | · | 6.9% | 19.5%
SMILES | HCMV antiviral | Pf growth 96h | FBPA Giardia inh | Sm TGR block | Pf growth 48h
CN(C)S(=O)(=O)n1cc(/C=C(\NC(=O)c2ccccc2)C(=O)NCCCn2ccnc2)c2ccccc21 | -34.7 | ? | · | 0.5% | ?
CC1CCC(NC(=O)CCN2C(=O)C3C4C=CC(C4)C3C2=O)CC1 (centres undefined) | -28.2 | 47.5% | -0.7% | -20.5% | 9.5%
CCOC=C1SC(=S)N(c2ccccc2OC)C1=O | 33.8 | · | · | · | ·
CC(C)n1ncc2c(C(=O)NCCc3ccc(S(N)(=O)=O)cc3)cc(C3CC3)nc21 | -26.9 | ? | · | -16.7% | -7.3%
Cc1c(-c2ccccc2)nnn1-c1ccc(F)c(Cl)c1 | 28.0 | · | · | · | ·
COC(=O)c1ccc(CSc2ccc3nnc(-c4cccc(F)c4)n3n2)o1 | 34.4 | ? | -19.9% | 25.1µM* | 11.7µM*
CCOC(=O)C1=CCN(S(=O)(=O)c2ccccc2)C1c1ccc(Cl)cc1 (centres undefined) | -3.1 | · | · | · | ·
Cc1nn(C)c(C)c1NC(=O)CCl | -69.7* | 12.6% | -28.4% | · | ?
COc1ccc(-c2cc(-c3cccs3)c(C#N)c(SCC(=O)NCc3ccco3)n2)cc1 | · | -14.7% | 3.1% | -31.3% | -19.2%
CC(C)(C)NC(=S)N/N=C/c1c(Cl)cccc1Cl | -22.4 | 2.94µM* | -2.3% | -10.4% | 3.7µM*
CCN1C(=O)NC(=O)/C(=C\c2cn(CC(=O)N3CCCCC3C)c3ccccc23)C1=O (centres undefined) | · | 6.57µM* | -1.1% | -0.1% | -8.7%
CN=C1N[C@H](c2ccccc2)N(c2ccccc2)S1 | · | · | 22.3µM* | · | ·
O=C1CN(C(=O)c2ccc(Br)o2)C(c2ccccc2)c2cc(F)ccc2N1 (centres undefined) | 20.1 | 11.7µM* | -1.5% | ? | ·
CCC(CC)C(=O)N1N=C(c2ccc(NS(C)(=O)=O)cc2)CC1c1ccc(C)cc1 (centres undefined) | ? | 5.22µM* | -2.1% | -5.6% | ?
Cc1ccc(C)c(N2CCN(S(=O)(=O)c3cc(Br)cc4c3N(C(=O)C3CC3)CC4)CC2)c1 | 4.3 | · | · | 2.5% | ·
CCOc1cc(CNCc2ccc3c(c2)OCO3)ccc1OC | -17.6 | -24.0% | ? | -1.1% | 30.9%
Cc1cc(C)nc(/N=C(\N)Nc2ccc([N+](=O)[O-])cc2)n1 | -16.4 | 10.0% | -16.6% | -3.5% | 3.8%
CCc1ccc(NC(=O)CSc2nc(NS(=O)(=O)c3ccccc3)cc(=O)[nH]2)cc1 | 28.9 | 4.15µM* | -19.4% | -2.6%[57.1 µM] | ?
COc1cccc(NC(=O)c2cc(-c3ccc(C)o3)nc3ccccc23)c1 | 29.2 | -42.0% | 7.8% | 35.5µM* | ?
COc1ccc(N(CC(=O)NCCc2ccc(Cl)cc2)S(=O)(=O)c2c(C)[nH]c(=O)[nH]c2=O)cc1 | -33.9 | ? | 10.5% | 0.0% | -22.6%
CCOc1ccc(NC(=S)NC23CC4CC(CC(C4)C2)C3)cc1 | -20.4 | 20.9% | -4.2% | 63.9% | 10.4µM*
COc1ccc(CCn2cc(C#N)c(=O)[nH]c2=O)cc1OC | -10.2 | 1.6% | 3.2% | 14.4% | -8.3%
O=C(Cn1nc(N2CCN(c3ccccc3)CC2)ccc1=O)NCc1ccccc1F | -13.7 | · | · | 0.5% | ·
Cc1ccc(C)c(NC(=O)CCC(=O)N/N=C/c2cccnc2)c1 | -31.2 | -7.5% | · | 2.2% | 9.7%
CC(C)c1ccc(/C=C2\SC(=O)N(CC(=O)NC3C=CS(=O)(=O)C3)C2=O)cc1 (centres undefined) | -76.6* | ? | -0.2% | -24.6% | ?
O=[N+]([O-])c1cc(-c2nc(-c3ccccc3)no2)ccc1N1CCN(c2ccccc2)CC1 | 8.0 | · | · | -2.7% | ·

From PubChem
